Compound activity deposited in PubChem BioAssay by National Center for Advancing Translational Sciences (NCATS).
Hits are enriched below; roughly 21% of the tested compounds scored in any of these assays.
Pf growth 48h – Primary qHTS for delayed death inhibitors of the malarial parasite plastid, 48 hour incubation; hit rate 5.9% among 310,000; Potency, µM (doses to about 28.7 µM), for inactives: top-dose activity change, negative = inhibition, most hits filed as inhibitors; P. falciparum luciferase growth in erythrocytes, 48 h; AID 504832, 2011; active = well fitted inhibition curve with a large enough effect; inconclusive = small, poorly fitted or top-dose-only effect, or another doubt; inactive = no such curve, though single readings can be large or run the other way; note: potency is the fitted concentration of half-maximal effect; % is set by controls: 0 for no effect and ±100 for the full control effect
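Luminescence readout; reporter = integrated firefly luciferase in P. falciparum. RBC culture at 2% hematocrit, 0.1% parasitemia final, 37 C/5% CO2; decreased signal taken as growth inhibition.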
Pf growth 96h – Primary qHTS for delayed death inhibitors of the malarial parasite plastid, 96 hour incubation; P. falciparum luciferase reporter growth, 96 h; Potency, µM (doses to about 28.7 µM), without a hit: at the top dose activity change, negative = inhibition, hits mostly inhibitors; hit rate 6.9% among 320,000; active = well fitted inhibition curve with a large enough effect; inconclusive = small, poorly fitted or top-dose-only effect, or another doubt; inactive = no such curve, though single readings can be large or run the other way; note: potency is the fitted concentration of half-maximal effect; % is set by controls: 0 for no effect and ±100 for the full control effect
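Two parasite generations (96 h, 37 C, 5% CO2) of compound exposure in infected erythrocytes (0.05% parasitemia, 2% hematocrit). Luciferase-reporter P. falciparum; decreased luminescence indicates inhibited growth, aimed at apicoplast-acting delayed death.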
Shiga toxin inh – A qHTS for Small Molecule Inhibitors of Shiga Toxin; Vero cells, Shiga toxin protein synthesis inhibition reporter; inhibition, % at 38.7 µM; hit rate 9.2% among 290,000; AID 2315, 2010; in the data active = inhibition mostly above about 28%, no sharp cut-off; inactive = mostly below about 43%; note: 0% is about no effect
SARS PLP yeast – qHTS of Yeast-based Assay for SARS-CoV PLP; S. cerevisiae expressing SARS-CoV PLpro, growth rescue; Potency, µM (titrated, usually from 32.9 µM), inactives show at the top dose activity, positive = growth rescue, hits mostly activators; hit rate 0.19% among 330,000; note: potency is the fitted concentration of half-maximal effect; 0% is about no effect; nearly all actives have a fitted effect of over 55% in size
CHX counter – Cycloheximide Counterscreen for Small Molecule Inhibitors of Shiga Toxin. cell reporter, cycloheximide protein synthesis inhibition counterscreen. max response, %. hit rate 12% among 300,000; in the data active = max response mostly above about 13%, no sharp cut-off; inactive = mostly below about 14%; note: read at 38.3 µM for the half of the compounds with a filed dose; 0% is about no effect
NS1 function inh – qHTS Assay for Inhibitors of Influenza NS1 Protein Function; AID 2326, 2010; Potency, µM (highest dose often 46.1 µM), for inactives: at the top dose activity, positive = more growth; hit rate 0.4% among 270,000; note: potency is the fitted concentration of half-maximal effect; actives are rising curves; nearly all actives have a fitted effect of over 50% in size
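In this qHTS, NS1 from influenza A is expressed in budding yeast, where it slows growth. Cells are switched from glucose to 2% galactose medium (pH 6.0, -URA), treated with compound, and growth recovery is read at OD600.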
The depositor's hits bear a star; i = inactive; u = inconclusive; x = not tested or not shown; [ ] = dose if it differs, or a comment. Unless noted, calls come from the whole dose curve.

SMILES	Pf growth 48h	Pf growth 96h	Shiga toxin inh	SARS PLP yeast	CHX counter	NS1 function inh
C/C(=N\Nc1cccc(C(=O)O)c1)c1ccc(Cl)s1	176.5%	118.7%	120.8*	-16.2%	68.4*	x
COc1cc(OC)c(C(=O)Nc2ccc(C(=O)c3ccccc3)cc2)cc1OC	-29.9%	u	2.8	16.3%	5.9	2.5%
O=C(c1ccccc1)N1CCN(c2ncnc3sc4c(c23)CCC4)CC1	u	u	-13.2	-25.8%	3.8	-0.2%
CCOC(=O)CSc1nc(-c2ccncc2)ccc1C#N	84.6%	4.1%[5.75 µM]	86.6*	-8.2%	37.4*	-6.9%
Cc1ccc(C(=O)NCCc2ccc(S(N)(=O)=O)cc2)cc1[N+](=O)[O-]	-20.8%	-22.6%	-8.7	0.4%	-3.4	x
CN(C)Cc1c(C(=O)N/N=C/c2ccncc2)nnn1-c1nonc1N	x	2.6%	-7.6	0.6%	-1.1	2.0%
CC(=O)Oc1ccc(C)cc1	-12.6%	-15.1%	x	x	x	x
COc1cccc(-c2csc(N3CCN(C(=S)Nc4ccc(Cl)cc4)CC3)n2)c1	u	10.4µM*	74.6*	-8.4%	23.6*	29.0%
CC(=O)Nc1ccccc1/C=C/c1ccc2c(C)cc(C)c(O)c2n1	-1.1%	u	-4.2	-32.8%	-2.3	-1.0%
Cc1ccc(CC(=S)N2CCOCC2)cc1	12.8%	13.1µM*	-8.1	-2.8%	1.2	x
CN(C(=O)COC(=O)c1ccc(C(C)(C)C)cc1)C1CCS(=O)(=O)C1 (configuration not stated)	u	-0.9%	x	0.9%	x	x
COc1cc(Cl)c(C)cc1NC(=O)COc1ccc(C)nc1[N+](=O)[O-]	35.9%	-3.7%	x	-2.9%	x	x
Cc1ccc(C(=O)Nc2cccnc2)cc1S(=O)(=O)N1CCCCCC1	u	u	29.9	-0.6%	25.8*	-7.1%
Cc1cc(C)cc(NC(=O)CSc2nc(CSc3ccc(Cl)cc3)cc(=O)[nH]2)c1	34.6%	29.6%	-3.3	0.5%	-2.0	4.9%
CCCCc1ccc(NC(=O)Nc2cccnc2)cc1	u	34.5%	152.9*	-4.7%	76.1*	-78.3%
COc1ccc(NC(=O)c2sc3ncn(CC(=O)N4CCCCC4)c(=O)c3c2C)cc1OC	-24.0%	u	-7.8	-3.8%	-1.8	-3.9%
Cc1cc(NC(=O)CCC(=O)N(Cc2ccco2)C2(C(=O)NC3CCCCC3)CCCCC2)no1	-24.7%	1.31µM*	-6.5	-1.1%	-4.1	0.1%
Cc1ccc(C2C3=C(CC(C)(C)CC3=O)Nc3[nH]c(=S)[nH]c(=O)c32)cc1 (configuration not stated)	-25.4%	u	-4.9	3.5%	6.8	8.91µM*
CCCc1ccc(OCc2nc(-c3ccc(NC(=O)c4cccs4)cc3)no2)cc1	1.85µM*	u	176.2*	-7.5%	80.3*	-3.8%
Cc1ccc(C(=O)NC2=NCCS2)cc1Cl	119.1%	5.1%	44.5*	-7.3%	37.6*	-24.0%
Fc1ccccc1/C=N/NC(=S)Nc1ccc(Cl)cc1Cl	-2.0%	-33.9%	10.3	4.7%	13.3	14.9%
CCOc1ccc2oc(C(=O)NCC3CCCO3)c(C)c2c1 (configuration not stated)	23.2%	3.7%	88.5*	-7.0%	45.7*	0.7%
CCn1nc(C(=O)OCC(=O)Nc2nc(-c3ccc(OC)cc3)cs2)c2ccccc2c1=O	177.9%	245.7%	49.8*	19.3%	46.4*	15.0%
O=C(NCCc1nc2ccccc2[nH]1)C1CCC(=O)N(CCc2cccc(F)c2)C1 (configuration not stated)	-2.7%	u	-5.1	-1.6%	-3.4	-1.0%
Cc1ccccc1NC(=O)Nc1ccccc1C(N)=O	0.4%	i	13.6	1.1%	-2.9	-4.6%
